Here are results for 33 molecules from PubChem BioAssay (NCI).

The structures appear in SMILES notation. About 83,000 compounds went through this panel and 20% of them were active in at least one assay; those are over-represented in the sample as a whole.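 Negative percent growth values reflect cell death: -40 means 40% of the cells present at the start died, and -100 means all died.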 Unmarked numbers belong to inactive results. Calls of active or inactive are those of the source. The calls were made as follows: active = growth percent below 10; inactive = the rest.

The experiment concerns RPMI-8226 leukemia. As to the kind of experiment: NCI-60 one-dose screen, 48 h (100 = growth as untreated, 0 = no growth, -100 = all killed). As to conditions: 10 µM unless noted.
For the molecule `O=C(Nc1nc2ccccc2s1)Nc1ccccc1Cl`, the growth was 91.9%. The figure for `Cc1ccc(C(=O)Nc2cc(-n3ccnc3C)cc(C(F)(F)F)c2)cc1C#Cc1cnc2cccnn12` is -14.8% (active); for `O=C(c1ccc(O)cc1)C1[C@H](c2ccc(Cl)cc2)[C@@H](c2ccccc2)NC12C(=O)Nc1ccccc12` (stereo partly drawn) it is -3.39% (active).

As for `COc1ccc(-c2nc3ccc(-c4nnc(SCC(=O)Nc5ccc(/C(C)=N\O)cc5)o4)cc3[nH]2)cc1`, the growth is 36.5%. The figure for `C[C@H]1[C@@H](CC(=O)N[C@@H](Cc2coc3ccccc23)B(O)O)O[C@@H]2OC3(C)CC[C@H]4[C@H](C)CC[C@@H]1[C@@]24O3` is -4.75% (active); for `Cc1cc(C(NC(=O)C2CC3(CC(Nc4cccc5c4C(=O)N(C4CCC(=O)NC4=O)C5=O)C3)C2)c2ccc3c(c2)OC(F)(F)O3)c(O)c2ncccc12` (stereo not drawn) it is 15%; for `NC(=O)c1ccc(-c2ccc3ncnc(N4CCc5cc(F)c(Cl)cc54)c3c2)cn1` it is 48.5%.

In the case of `CCN1C(=O)N(CC)C2NNC(Sc3c(C(=O)O)c4ccccc4n(CCC(C)C)c3=O)=NC21` (stereo not drawn), the growth was 10.3%. The figure for `COc1ccc2[nH]c(O)c(N=Nc3nc(-c4ccc(Cl)cc4)cs3)c2c1` is 13.1%; for `CC[C@]12C=CCN3CC[C@@]4(c5ccc(OC)cc5N(C)[C@H]4[C@@](O)(C(=O)OC)[C@@H]1OC(=O)CCCC[P+](c1ccc(F)cc1)(c1ccc(F)cc1)c1ccc(F)cc1)[C@@H]32` it is 4.14% (active). As for `COc1cccc(/C=C/c2nc3ccccc3c(=O)n2CC(=O)Nc2ccccc2)c1`, the growth was 71.3%. The same measure for `O=C(c1ccc(Cl)cc1)C1[C@H](c2ccccc2Cl)[C@@H](c2ccccc2)NC12C(=O)Nc1ccc(Br)cc12` (stereo partly drawn): 2.44% (active). For the molecule `O=C(CSc1nnc(-c2ccc(-c3nc4ccc(Cl)cc4[nH]3)cc2)o1)Nc1ccc(Cl)cc1`, the growth is 8.59% (active).

For the molecule `N#Cc1c(NC(=O)N2CCOCC2)n(-c2ccc(OC(F)(F)F)cc2)c2cc(F)ccc12`, the growth is 57.9%. The same measure for `O=C(N/N=C/c1ccc(Cl)o1)c1[nH]c2ccc(Br)cc2c1-c1ccccc1`: 1.15% (active); for `CC1=C(C(=O)OCc2ccccc2)C(c2cccc3ccccc23)n2c(nc3ccccc32)N1` (stereo not drawn): 15.3%. The figure for `CC1=NN(C2=NC(=O)C(CC(=O)Nc3ccccc3C(F)(F)F)S2)C(c2ccc(N(C)C)cc2)C1` (stereo not drawn) is 25.3%. The same measure for `CN1C(=O)C2(C(C#N)=C(c3ccc(Cl)cc3)Nc3c2c(-c2ccccc2)nn3-c2ccccc2)c2ccccc21` (stereo not drawn): 60.3%; for `O=[N+]([O-])c1cccc(-c2nnc3c(/C=C/c4ccc(F)cc4)nc4ccccc4n23)c1`: 102%; for `COC(=O)c1cc(C(C)=O)n2c3ccccc3c3ccccc3c12`: 87.7%.

On to `CCCCCCCOc1ccc(S(=O)(=O)Nc2ccc(C)c(F)c2C(=O)O)cc1`, for which the growth is 54.9%.

With `COc1ccc2[nH]cc(-c3cc4nc(-c5cn(C)c6ncc(Br)cc56)cc(N)n4n3)c2c1`, the growth is -6.2% (active). The figure for `COc1ccc2c(c1)N=c1c-2cc2c(O)[nH]c(=S)n2c1=O` is 62.6%; for `CC(C)C[C@H](NC(=O)[C@@H]1CCCCCCCCCCC(=O)N[C@@H](CC(=O)N2CCC[C@@H]2C2CCCC2)C(=O)N1)B(O)O` it is 22%. The same measure for `O=C1NC(=S)/C(=C/c2cn(-c3ccccc3)nc2-c2ccccc2)S1`: 5.49% (active); for `CN(C)C(=O)c1cc(-c2ccc3ncnc(N4CCc5cc(F)c(Cl)cc54)c3c2)cnc1N`: -34.6% (active). In the case of `N#C/C(=C/c1ccc(Cl)cc1)c1nnc(NC(=O)c2ccc(-n3c(=O)[nH]c4ccccc4c3=O)cc2)s1`, the growth is 70.4%. As to `COc1c(B(O)O)cc(F)cc1-c1nc2c(F)cc3[nH]ncc3c2c2c1CCCC2`, the growth is -5.25% (active). The same measure for `O=C(CSc1nc2sc3c(c2c(=O)n1-c1ccc(Cl)cc1)CCCC3)NNC(=O)c1ccc(Br)cc1`: 81.3%. The same measure for `CN(C)c1ccc(/C=C/c2n(Cc3ccc4ccccc4c3)c3ccccc3[n+]2Cc2ccc3ccccc3c2)cc1`: -36.7% (active). The figure for `COc1ccc2[nH]c(=O)cc(-n3ncc(C(=O)/C=C/c4cc(OC)c(OC)c(OC)c4)c3C)c2c1` is -45.2% (active); for `COc1ccc(C(=O)C[n+]2cccc3c4ccccc4ccc32)cc1` it is 25.2%; for `CN1CCc2c(sc3ncnc(N/N=C/c4cccc(Cl)c4Cl)c23)C1` it is -16% (active).
